HEK cytotox: cytotoxic compounds in HEK 293 cells. HEK 293 viability, ATP luminescence (CellTiter-Glo), 48-72 h. Potency, µM (highest dose often 115 µM), hits mostly inhibitors. actives 6.6% (n = 94,000); note: nearly all actives have a fitted effect of over 60% in size
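Cells seeded first (HEK 293, 250 cells/well), then compound added by pintool. Incubation ran 48 or 72 hr at 37 degree Celsius. CellTiter-Glo was added and luminescence imaged after 10 min at room temperature.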
3T3 cytotox: NIH 3T3 cell cytotoxicity. NIH 3T3 viability, CellTiter-Glo ATP luminescence, 48-72 h. Potency, µM (series often up to 96.7 µM), actives largely listed as inhibitors. actives 4.3% (n = 94,000). AID 1345082; note: nearly all actives have a fitted effect of over 55% in size
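Cytotoxicity was measured by CellTiter-Glo ATP luminescence after 48 or 72 h compound exposure at 37 °C. Mouse NIH 3T3 fibroblasts were seeded at 400 cells/well and dosed by 23 nL pin transfer.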
FLuc inh: blocks purified firefly luciferase enzyme activity; purified P. pyralis luciferase, luminescence, biochemical; Potency, µM (doses to about 115 µM), hits mostly inhibitors; actives 2.5% (n = 76,000); note: nearly all actives have a fitted effect of over 65% in size
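Inhibitors were tested against purified firefly luciferase in a biochemical, low-substrate format (both substrates at 10uM) and luminescence measured with a CCD imager.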
GPT2 inh: inhibitors of human GPT2 alanine aminotransferase | Potency, µM (series often up to 57.7 µM), actives largely listed as inhibitors | AID 1671188 | Recombinant GPT2, coupled pyruvate oxidase/HRP Amplex Red fluorescence | actives 0.25% (n = 100,000); note: nearly all actives have a fitted effect of over 60% in size
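Inhibition is scored from Amplex Red fluorescence generated when pyruvate oxidase and HRP act on pyruvate released by GPT2. Reactions contain 10ng/uL enzyme, 250uM a-KG and 2mM L-alanine and run 30 min at room temperature.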
hNpr1 antagonist: antagonists of human natriuretic peptide receptor Npr1; P16066; HEK293 hNpr1 GloSensor cGMP, ANP-stimulated luminescence; Potency, µM (titrated, usually from 46.3 µM), hits mostly inhibitors; actives 1.6% (n = 76,000); calls by dose curve; note: nearly all actives have a fitted effect of over 60% in size
Target sequence (P16066 whole entry, looked up): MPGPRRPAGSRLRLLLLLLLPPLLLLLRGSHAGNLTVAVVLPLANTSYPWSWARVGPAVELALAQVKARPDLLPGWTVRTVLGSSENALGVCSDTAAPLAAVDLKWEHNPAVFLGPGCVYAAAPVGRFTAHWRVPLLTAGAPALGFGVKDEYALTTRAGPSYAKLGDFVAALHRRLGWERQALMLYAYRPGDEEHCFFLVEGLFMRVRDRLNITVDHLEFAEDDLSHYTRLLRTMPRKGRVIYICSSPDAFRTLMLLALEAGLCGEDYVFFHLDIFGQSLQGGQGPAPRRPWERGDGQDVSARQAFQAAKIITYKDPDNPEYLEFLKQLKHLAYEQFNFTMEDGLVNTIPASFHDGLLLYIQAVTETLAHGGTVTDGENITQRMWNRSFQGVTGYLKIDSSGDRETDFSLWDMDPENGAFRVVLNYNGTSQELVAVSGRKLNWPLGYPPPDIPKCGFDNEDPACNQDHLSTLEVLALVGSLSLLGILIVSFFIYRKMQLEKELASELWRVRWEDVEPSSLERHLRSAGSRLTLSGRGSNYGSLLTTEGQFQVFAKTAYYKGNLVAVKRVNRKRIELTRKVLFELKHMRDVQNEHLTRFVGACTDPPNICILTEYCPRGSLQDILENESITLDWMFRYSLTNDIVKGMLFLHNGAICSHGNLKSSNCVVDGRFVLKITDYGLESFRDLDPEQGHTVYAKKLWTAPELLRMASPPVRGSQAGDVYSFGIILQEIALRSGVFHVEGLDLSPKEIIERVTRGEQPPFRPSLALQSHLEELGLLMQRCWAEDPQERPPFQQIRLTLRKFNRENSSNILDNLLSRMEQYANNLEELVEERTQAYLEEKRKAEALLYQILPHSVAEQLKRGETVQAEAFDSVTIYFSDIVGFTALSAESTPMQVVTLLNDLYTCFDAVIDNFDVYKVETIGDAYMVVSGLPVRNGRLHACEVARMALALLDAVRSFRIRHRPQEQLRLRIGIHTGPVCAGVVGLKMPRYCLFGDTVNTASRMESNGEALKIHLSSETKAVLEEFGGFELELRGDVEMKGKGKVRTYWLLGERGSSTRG
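HEK293 cells stably expressing human Npr1 and cGMP GloSensor pGS-40F, loaded 2 h with 2% GloSensor reagent, given compound 30 min at room temperature. Luminescence read before and 20 min after 0.1 nM hNppA.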
Of the large screens only hits and unclear results are named; the others gave an inactive call. An excerpt weighted towards active compounds, which were near 10% of everything screened. Unless noted, calls come from the whole dose curve; as a rule, active = well fitted curve in the direction sought with a large enough effect; inconclusive = small, poorly fitted or top-dose-only effect, or another doubt; inactive = no such curve, though single readings can be large; an effect the other way counts as inactive or inconclusive.

CCOCC1(C)COc2ccc(C(=O)Nc3cccc(N(C)C)c3)cc2N1 (stereo not given)	HEK cytotox inconclusive, 3T3 cytotox inconclusive, FLuc inh 63µM
COc1ccc(OC)c(S(=O)(=O)N2CCC(n3c(C)cnc3C3CCOCC3)CC2)c1	none (no result: FLuc inh, hNpr1 antagonist)
O=C(NCCc1ccc(F)cc1)C1CCN(Cc2ccccc2-c2ccccc2F)CC1	HEK cytotox 28µM, 3T3 cytotox 35µM (no result: FLuc inh, GPT2 inh, hNpr1 antagonist)
CCN1c2cc(C(=O)Nc3cccc(C)c3)ccc2C(=O)N2CCCCCC21 (stereo not given)	HEK cytotox inconclusive, 3T3 cytotox inconclusive
COc1ccc(-c2cc(N3CCCC(NC(=O)Cc4ccccc4)C3)n[nH]2)cc1 (stereo not given)	HEK cytotox inconclusive, 3T3 cytotox inconclusive, FLuc inh inconclusive, GPT2 inh inconclusive
Cc1nn(-c2ccccc2)c2c1C(C(C)C)N(C1CCN(C(=O)Cc3cccc(Cl)c3)CC1)C2=O (stereo not given)	none (no result: FLuc inh, GPT2 inh, hNpr1 antagonist)
CC1CCCN(C(=O)C2CCCN(c3cnc4nccnc4c3)C2)C1 (stereo not given)	none
Cc1nn(-c2ccccc2)c2c1C(C(C)C)N(C1CCN(C(=O)c3ccc(Cl)cc3)CC1)C2=O (stereo not given)	HEK cytotox 25µM, 3T3 cytotox inconclusive (no result: FLuc inh, GPT2 inh, hNpr1 antagonist)
Cc1nn(CCC#N)c(C)c1[C@@H]1C=C[C@@H](NC(=O)NC(C)C)C1	3T3 cytotox inconclusive, GPT2 inh inconclusive
O=C(NCCn1cccc1-c1nc(-c2ccc3c(c2)OCO3)no1)c1ccc2c(c1)OCO2	FLuc inh 10µM
OC1(CN2CCN(C/C=C/c3ccccc3)CC2)CNCCOC1 (stereo not given)	3T3 cytotox inconclusive
O=C(NCC1CCN(c2cc(-c3ccc(F)cc3)[nH]n2)CC1)c1c[nH]c2ccccc12	HEK cytotox inconclusive, 3T3 cytotox 31.6µM, FLuc inh inconclusive, GPT2 inh inconclusive
CCNC(=O)c1coc(COc2ccc3c(c2)C(c2cccc(F)c2)N(C(=O)C(C)(C)C)CC3)n1 (stereo not given)	HEK cytotox inconclusive, 3T3 cytotox inconclusive
COCCN1C(=O)[C@@H]2C[C@@H](CN2Cc2ccc(OC(F)(F)F)cc2)Oc2ccccc21	HEK cytotox inconclusive, 3T3 cytotox inconclusive
O=C(NCc1ccc(F)cc1)c1cnc2n1CCN(CCc1ccccc1)CC2	HEK cytotox inconclusive, 3T3 cytotox inconclusive
CCNC(=O)c1ccc2c(c1)C1(CCN(CC3CC3)C1)CN2Cc1ccccc1 (stereo not given)	HEK cytotox inconclusive, 3T3 cytotox inconclusive, GPT2 inh inconclusive
Cc1nnc2ccc(N3CCC(NC(=O)c4cccc(Cl)c4)C3)nn12 (stereo not given)	3T3 cytotox inconclusive (no result: FLuc inh, GPT2 inh, hNpr1 antagonist)
CSc1ccc(-c2cccc(CN3CCC(NC(=O)C(C)C)CC3)c2)cc1	none (no result: FLuc inh, GPT2 inh, hNpr1 antagonist)
CC(C)CCN1CCc2c(n(CCOc3ccccc3)n(-c3ccccc3)c2=O)C1	HEK cytotox inconclusive, 3T3 cytotox 100µM
COc1ccc(C2Cn3cnc(C(=O)N4CCC(C(=O)NCc5ccccn5)CC4)c3CO2)cc1 (stereo not given)	none
Cc1cc(C)c(CNC(=O)c2nc(-c3ccnn3C)cc3c2ccn3C(C)C)c(=O)[nH]1	HEK cytotox inconclusive, 3T3 cytotox 89µM, GPT2 inh inconclusive
CCc1nc(-c2c3n(c(=O)n(Cc4ccc(C(=O)OC)cc4)c2=O)CCCC3)no1	none
COc1ccc(CC(=O)N[C@H]2C[C@@H](c3nc(-c4ccc(OC(F)(F)F)cc4)no3)N(C)C2)cc1	HEK cytotox 35.5µM, 3T3 cytotox inconclusive, GPT2 inh inconclusive, hNpr1 antagonist inconclusive
CN1[C@@H](CCC(=O)NCc2cccs2)CNC(=O)[C@@H]2[C@H]1CCN2Cc1ccccc1	none
CNC(=O)c1cccc2c1CCN2C(=O)Nc1ccc(F)cc1	FLuc inh 0.71µM, hNpr1 antagonist 11µM
O=C(NCc1nnc2ccc(-c3ccccc3)nn12)c1cc(F)ccc1Cl	HEK cytotox 39.8µM, 3T3 cytotox inconclusive
CN1c2cc(C(=O)Nc3ccc(OC(F)(F)F)cc3)ccc2C(=O)N2CCCC21 (stereo not given)	FLuc inh 40µM
O=[S+]1([O-])NC2(CCN(Cc3ccc(Cl)cc3)C2)COc2ncccc21 (stereo not given)	none (no result: FLuc inh, hNpr1 antagonist)
CCC(CC)C(=O)NC[C@@H]1C=C(C)[C@H](Cc2nc3ccccc3n2C)C[C@H]1C(C)C	HEK cytotox 32µM, 3T3 cytotox 35µM, hNpr1 antagonist inconclusive
c1ccc2oc([C@H]3CCN(C4CCOCC4)C3)nc2c1	FLuc inh 79µM
COc1ccc(CN2C(=O)[C@@H]3C[C@@H](CN3C(=O)c3cnccn3)Oc3ccccc32)cc1	3T3 cytotox inconclusive
Cc1ccccc1CCN1CCCC(CN(C)C(=O)c2cc3ccccc3[nH]2)C1 (stereo not given)	HEK cytotox 22µM, 3T3 cytotox inconclusive, hNpr1 antagonist inconclusive
CCn1cc(S(=O)(=O)N2CCC(c3noc(COCc4ccccc4)n3)CC2)cn1	none (no result: FLuc inh, hNpr1 antagonist)
COc1cc(-c2onc(C)c2C(=O)NCCC(c2ccccc2)c2ccccc2)cc(OC)c1OC	HEK cytotox 35µM, 3T3 cytotox inconclusive
COC(=O)c1ccc(CN2C(=O)[C@@H]3C[C@@H](O)CN3C3(CN(CC(C)C)C3)C2=O)cc1	GPT2 inh inconclusive
CN1CCC2(CCC1=O)CN(CCCCOc1ccccc1)CCN2C (stereo not given)	none
COc1cccc(-c2cc(C3CCN(C(=O)Nc4ccc5c(c4)OCCO5)CC3)[nH]n2)c1	HEK cytotox inconclusive, 3T3 cytotox 40µM, FLuc inh 25µM, hNpr1 antagonist inconclusive
O=C(N[C@H]1CCN2C(=O)c3cc(-c4ccc(F)cc4F)ccc3NC(=O)[C@@H]2C1)c1cccs1	HEK cytotox inconclusive, 3T3 cytotox inconclusive
Cc1cc(F)ccc1OC1CN(Cc2ccccc2)C1	HEK cytotox inconclusive, 3T3 cytotox 89.1µM, GPT2 inh inconclusive
CCc1ccc([S+](=O)([O-])c2nnn3c2nc(NC2CC2)c2ccccc23)cc1	3T3 cytotox inconclusive (no result: FLuc inh, hNpr1 antagonist)
N#Cc1ccc(CN2CCC3(COc4ccccc4C(=O)N3)C2)cc1 (stereo not given)	HEK cytotox 63µM, 3T3 cytotox 32µM, hNpr1 antagonist inconclusive
c1cc(-c2cc(-c3ccncc3)c3cncn3c2)cc(N2CCOCC2)c1	HEK cytotox inconclusive, 3T3 cytotox 22.4µM
Cc1ccc(-c2cccc(CN3CCCC3C(=O)NCc3cccs3)c2)cc1Cl (stereo not given)	HEK cytotox 35µM, 3T3 cytotox 16µM (no result: FLuc inh, GPT2 inh, hNpr1 antagonist)
Cc1ccc(Cn2c(-c3ccc(F)cc3)nc(C)c(CCO)c2=O)cc1C	HEK cytotox inconclusive, GPT2 inh inconclusive
O=C(c1nc(-c2ccccc2)c2ccccn12)N1CCCC1	HEK cytotox inconclusive
COc1ccccc1CNC(=O)C1CCCN1Cc1cccc(-c2ccc(C)c(Cl)c2)c1 (stereo not given)	HEK cytotox 40µM, 3T3 cytotox 40µM (no result: FLuc inh, GPT2 inh, hNpr1 antagonist)
O=C1Nc2ccccc2CC12CCN2Cc1ccccc1C(F)(F)F (stereo not given)	HEK cytotox 79µM, 3T3 cytotox inconclusive
O=C(NC1CCN(c2cc(-c3ccc(Cl)cc3)[nH]n2)C1)c1ccc2[nH]ccc2c1 (stereo not given)	HEK cytotox inconclusive, 3T3 cytotox 39.8µM, FLuc inh inconclusive, GPT2 inh inconclusive
COc1cccc(-c2ccc(CN3CCCC(N[S+](=O)([O-])c4ccccc4)C3)cc2)c1 (stereo not given)	HEK cytotox 22µM, 3T3 cytotox 40µM (no result: FLuc inh, hNpr1 antagonist)
CCN(CCOC)Cc1cn(-c2ccc(F)cc2F)nc1-c1ccccc1C	HEK cytotox inconclusive
